# Reference: PubChem BioAssay (NCATS)
# Calls of active or inactive are those of the source. The rule behind the calls is not given here.
# Test system: HIV-1 nucleocapsid protein NCp7 (binding to TG oligonucleotide)
# Assay: HIV Nucleocapsid (AID 346);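 note: potency is for inhibitors that block NC binding and lower polarization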
# Conditions: HIV-1 NC / fluorescein-TGTGTGTG probe, fluorescence polarization
# In short: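 NCp7 100 nM + fluorescein TG4xF 10 nM; Hepes pH 7.5/250mM NaCl/1uM ZnCl2/0.004% PEG 20000; 1 hr RT; FP, 45 s exposure; oligo-only wells as negative control.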
# Potency is the fitted concentration of half-maximal effect.
row,Compound,Potency
1,Cc1ccccc1-c1cncnc1NCc1ccccc1,> 20 µM (inactive)
2,COc1ccc(CNc2ncncc2-c2cccc(NS(C)(=O)=O)c2)c(OC)c1,> 20 µM (inactive)
3,CNc1ncnc2ccc(-c3ccccc3CN(C)C)cc12,> 20 µM (inactive)
4,Cn1cccc1C(=O)N1CCC2(CCN(Cc3ccccc3)CC2)CC1,> 20 µM (inactive)
5,CC(C)CN1CCC2(CC1)CCN(C(=O)c1cc(C(F)(F)F)cc(C(F)(F)F)c1)CC2,> 20 µM (inactive)
6,O=C(c1cccc(F)c1)N1CCC2(CCCN(c3ccccn3)C2)CC1,> 20 µM (inactive)
7,CC(C)NC(=O)N1CC[C@@]2(CCCN(S(C)(=O)=O)C2)C1,> 20 µM (inactive)
8,COCCn1c(=O)c(-c2cn(C)c3ccccc23)nc2cnc(N3CCNCC3)nc21,> 20 µM (inactive)
9,N#Cc1cccc(-c2ccc3ncnc(NCc4cccs4)c3c2)c1,> 20 µM (inactive)
10,COc1ccc2[nH]cc(CCNc3nc(-c4ccccc4CN(C)C)nc4ccccc34)c2c1,> 20 µM (inactive)
11,COc1ccc(C(=O)N2CCC3(CCN(CC(C)C)CC3)CC2)cc1,> 20 µM (inactive)
12,Cc1noc(C)c1-c1nccc(N(C)Cc2ccco2)n1,> 20 µM (inactive)
13,Cc1cnc(CNc2ccnc(-c3cccnc3)n2)cn1,> 20 µM (inactive)
14,CC(C)NC(=O)N1CCC2(CC1)CCN(C(=O)c1csnn1)CC2,> 20 µM (inactive)
15,COCCNc1ncnc2ccc(-c3ccccc3C(F)(F)F)cc12,> 20 µM (inactive)
16,O=C(c1cnccn1)N1CCC[C@@]2(CCN(c3ccccc3)C2)C1,> 20 µM (inactive)
17,N#CCCn1c(=O)c(-c2cc(F)cc(F)c2)nc2cnc(N3CCOCC3)nc21,> 20 µM (inactive)
18,CN(C)c1ncc2nc(-c3cccs3)c(=O)n(C)c2n1,> 4 µM (inactive)
19,COc1ccc(-n2c(=O)c(-c3cn(C)c4ccccc34)nc3cnc(N4CCNCC4)nc32)cc1,> 4 µM (inactive)
20,CCNc1ncc2nc(-c3ccccc3)c(=O)n(C)c2n1,> 20 µM (inactive)

row,Compound,Potency
1,O=C(c1ccncc1)N1CCC[C@@]2(CCN(c3ccccc3)C2)C1,> 20 µM (inactive)
2,CN1CCN(c2ncc3nc(-c4cccc(C#N)c4)c(=O)n(C)c3n2)CC1,> 20 µM (inactive)
3,COc1cccc(-c2ccc3ncnc(NCc4ccccc4OC)c3c2)c1,> 20 µM (inactive)
4,O=c1c(-c2cc(F)cc(F)c2)nc2cncnc2n1-c1ccccc1,> 20 µM (inactive)
5,COCCNc1nc(-c2ccc(N(C)C)cc2)nc2ccccc12,> 20 µM (inactive)
6,O=S(=O)(c1ccccc1)N1CCC[C@@]2(CCN(c3ncccn3)C2)C1,> 20 µM (inactive)
7,CC(=O)NCCNc1nc(-c2ccccc2CN(C)C)nc2ccccc12,> 20 µM (inactive)
8,COc1ccc(C(=O)N2CCC3(CC2)CN(c2ccncc2)C3)cc1,> 20 µM (inactive)
9,COCCn1c(=O)c(-c2cccs2)nc2cnc(N3CCNCC3)nc21,13 µM (inactive)
10,CN(Cc1ccco1)c1ccnc(-c2cccc(NS(C)(=O)=O)c2)n1,> 20 µM (inactive)
11,O=C(c1ccco1)N1CCC2(CCCN(c3cccc(-c4ccccc4)c3)C2)CC1,> 20 µM (inactive)
12,N#CCCn1c(=O)c(-c2ccc(Cl)cc2)nc2cnc(N3CCOCC3)nc21,> 20 µM (inactive)
13,N#Cc1cccc(NC(=O)N2CCC3(CC2)CCN(C(=O)c2cnccn2)CC3)c1,> 20 µM (inactive)
14,Cc1ccccc1-c1nc(N2CCNCC2)c2ccccc2n1,> 20 µM (inactive)
15,Cc1nc2cnc(N3CCOCC3)nc2n(CCC#N)c1=O,> 20 µM (inactive)
16,CN(C)c1ccc(-c2ccc3ncnc(N(C)Cc4ccco4)c3c2)cc1,> 20 µM (inactive)
17,CCNc1ncc2nc(CCc3ccccc3)c(=O)n(Cc3cccc(OC)c3)c2n1,> 20 µM (inactive)
18,COc1cccc(Cn2c(=O)c(-c3ccc(Cl)cc3)nc3cnc(OC)nc32)c1,> 20 µM (inactive)
19,CCNc1ncc2nc(-c3ccc(OC)cc3)c(=O)n(CCc3ccccc3)c2n1,> 4 µM (inactive)
20,COc1ccc(-n2c(=O)c(C)nc3cnc(OC)nc32)cc1,> 20 µM (inactive)
